Growth data for 20 compounds are collected here from PubChem BioAssay (NCI).

Compounds without any hit were thinned out: in the full panel of roughly 83,000, 20% have a hit.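 How to read the values: 0–100, growth inhibition (40 = 60% inhibited); 0, no net growth; -100 to 0, cell death (-40 = 40% of starting cells died; -100 = all dead).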 A number with no mark means an inactive call. Calls of active or inactive are those of the source. The calls were made as follows: active = growth percent below 10; inactive = the rest.

Some test systems named below: HCT-15 colon; HT29 colon; SNB-75 CNS; SNB-19 CNS; U251 CNS; PC-3 prostate; SK-MEL-5 melanoma; LOX IMVI melanoma; UACC-62 melanoma; SK-MEL-28 melanoma.
Holding throughout (assay): NCI-60 one-dose screen, 48 h (100 = growth as untreated, 0 = no growth, -100 = all killed)
What all share (conditions): 10 µM unless noted

As for `CCCCCCCC(=O)SCC/C=C/[C@@H]1CC(=O)NCc2cccc(n2)CN(Cc2ccc3ccccc3c2)CC(=O)N[C@@H](C(C)C)C(=O)O1`, the growth in the experiment on HCT-15 colon was 57.8%; in the experiment with HT29 colon, 14.5%; in the experiment on SNB-75 CNS, 29.2%; in the experiment on SNB-19 CNS it was 48.9%; in the experiment on U251 CNS, 35.9%; with PC-3 prostate, 34.8%. Further, the growth with SK-MEL-5 melanoma is 9.24% (active); in the experiment on LOX IMVI melanoma, 5.42% (active).
Turning to `COC(=O)CCCCCn1c2ccccc2c2c3c(c4c5ccccc5[nH]c4c21)C(=O)N(O)C3=O`, the growth is 44.1% in the experiment on HCT-15 colon; 24% with HT29 colon; 92% with SNB-75 CNS; 29.9% in the experiment with SNB-19 CNS; 10.2% with U251 CNS; 34.3% in the experiment with PC-3 prostate. The growth in the experiment with SK-MEL-5 melanoma was 33.1%; in the experiment with LOX IMVI melanoma, -65% (active).
As to `Cn1c2ccccc2c2c3c(c4c5cccnc5[nH]c4c21)C(=O)N(O)C3=O`, the growth with HCT-15 colon is 67.4%; in the experiment with HT29 colon, 28.9%; with SNB-75 CNS it was 61%; in the experiment on SNB-19 CNS it was 38.1%; in the experiment on U251 CNS, 21%; with PC-3 prostate it was 42.4%. In addition, the growth was 12.7% in the experiment with SK-MEL-5 melanoma and 2.63% (active) in the experiment on LOX IMVI melanoma.
With `C=C1C(=O)O[C@H]2[C@H]1CC/C(Cn1cc(-c3ccc(F)cc3)nn1)=C\CC[C@@]1(C)O[C@@H]21`, the growth in the experiment with HCT-15 colon is -78.8% (active); in the experiment on HT29 colon, -84.8% (active); in the experiment with SNB-75 CNS, 85.5%; in the experiment on SNB-19 CNS, 66.8%; with U251 CNS, 20.7%; in the experiment on PC-3 prostate, 28.5%. Also, the growth is 36.3% in the experiment on SK-MEL-5 melanoma and -89.3% (active) in the experiment with LOX IMVI melanoma.
Consider `Oc1ccc(CCC2CCCC(CCc3ccc(OCCF)cc3)N2)cc1` (stereo unspecified), for which the growth in the experiment with HCT-15 colon was 88.1%; in the experiment on HT29 colon, 87.2%; in the experiment on SNB-75 CNS, 78.7%; with SNB-19 CNS it was 101%; in the experiment on U251 CNS, 85.8%; in the experiment with PC-3 prostate it was 87.8%. Moreover, the growth in the experiment on SK-MEL-5 melanoma was 90%; in the experiment with LOX IMVI melanoma it was 98.7%.
Take `COC(=O)[C@]12CC[C@@H](C)[C@H](C)[C@@H]1C1=CC(=O)[C@@H]3[C@@]4(C)C[C@@H](OC(C)=O)[C@H](OC(C)=O)[C@@](C)(COC(C)=O)[C@@H]4C(=O)C[C@@]3(C)[C@]1(C)CC2`: the growth in the experiment on HCT-15 colon is 38.5%; with HT29 colon it was 40.4%; in the experiment on SNB-75 CNS, 55.6%; in the experiment on SNB-19 CNS it was 57%; with U251 CNS it was 40.7%; with PC-3 prostate, 2.41% (active). For the same compound, the growth in the experiment on SK-MEL-5 melanoma was 20%; in the experiment on LOX IMVI melanoma, 50.8%.
As to `C=C(C)[C@@H]1CC[C@]2(C(=O)NNC(=O)c3cccnc3)CC[C@]3(C)[C@H](CC[C@@H]4[C@@]5(C)CCCNC(C)(C)[C@@H]5CC[C@]43C)[C@@H]12`, the growth is 62.4% in the experiment on HCT-15 colon; 11.3% in the experiment with HT29 colon; 80% with SNB-75 CNS; 91.2% in the experiment with SNB-19 CNS; 64.6% in the experiment on U251 CNS; 50.3% in the experiment on PC-3 prostate. For the same compound, the growth in the experiment with SK-MEL-5 melanoma was 74.4%; with UACC-62 melanoma, 91%; in the experiment with SK-MEL-28 melanoma, 90%.
Take `O=S(=O)(NCCNc1cc(-c2cn(-c3ccccc3)nc2-c2cccc(O)c2)ccn1)c1ccc(C(F)(F)F)cc1`: the growth in the experiment on HCT-15 colon was 28.5%; in the experiment with HT29 colon, 4.36% (active); with SNB-75 CNS, 49.7%; with SNB-19 CNS it was 54.4%; with U251 CNS it was 36.5%; with PC-3 prostate, 22.6%. Further, the growth in the experiment on SK-MEL-5 melanoma was 36.9%; in the experiment on LOX IMVI melanoma, 23.5%.
In the case of `COc1ccc(C2NC(=O)Nc3ccccc32)c(OC)c1` (stereo unspecified), the growth was 100% in the experiment with HCT-15 colon; 108% in the experiment with HT29 colon; 68.7% in the experiment with SNB-75 CNS; 99.1% in the experiment with SNB-19 CNS; 99.7% in the experiment with U251 CNS; 82.2% in the experiment with PC-3 prostate. The values for the growth with SK-MEL-5 melanoma and in the experiment on LOX IMVI melanoma were 96% and 103%, respectively.
On to `Nc1c(C(=O)Nc2c(Cl)cccc2Cl)sc2nc3c(cc12)CCCC3`, for which the growth with HCT-15 colon is 41.9%; with HT29 colon, 43.3%; in the experiment with SNB-75 CNS, 71.6%; in the experiment on SNB-19 CNS, 82.8%; with U251 CNS, 74.1%; with PC-3 prostate it was 80%. Further, the results for the growth in the experiment with SK-MEL-5 melanoma and in the experiment on LOX IMVI melanoma were 83.1% and 59.4%, respectively.
For `COc1cccc(-c2nn(-c3ccccc3)cc2-c2ccnc(NCCCN)c2)c1`, the growth with HCT-15 colon was 56.7%; in the experiment on HT29 colon, 86.2%; with SNB-75 CNS it was 45.4%; in the experiment with SNB-19 CNS it was 48.9%; with U251 CNS it was 38.9%; in the experiment with PC-3 prostate, 47.7%. In addition, the growth with SK-MEL-5 melanoma is 28.5%; in the experiment with LOX IMVI melanoma it was 54.8%.
Consider `Nc1c(C(=O)Nc2c(Cl)cccc2Cl)sc2nc3c(cc12)C(=O)CCC3`, for which the growth with HCT-15 colon is 35.5%; in the experiment with HT29 colon, 13.3%; with SNB-75 CNS it was 14.1%; with SNB-19 CNS it was 39.6%; in the experiment with U251 CNS, 26.4%; in the experiment on PC-3 prostate, 39.9%. Further, the growth in the experiment on SK-MEL-5 melanoma was 10.4%; with LOX IMVI melanoma, 44.4%.
Turning to `COC(=O)[C@]12CC[C@@H](C)[C@H](C)[C@@H]1C1=CC(=O)[C@@H]3[C@@]4(C)C[C@@H](O)[C@H](O)[C@@]5(C)COC(=C45)C[C@@]3(C)[C@]1(C)CC2`, the growth was 26.5% in the experiment with HCT-15 colon; 27.4% in the experiment on HT29 colon; 32.8% in the experiment on SNB-75 CNS; 60.8% in the experiment with SNB-19 CNS; 39.5% with U251 CNS; 49.2% with PC-3 prostate. The growth with SK-MEL-5 melanoma is 41.3%; in the experiment on LOX IMVI melanoma it was 57%.
For the compound `Cc1cc(C)c(NC(=O)c2sc3nc4c(cc3c2N)CCCC4)c(C)c1`, the growth was 32.1% in the experiment on HCT-15 colon; 13.9% in the experiment on HT29 colon; 18.5% in the experiment with SNB-75 CNS; 43.4% in the experiment on SNB-19 CNS; 27.7% with U251 CNS; 54% in the experiment with PC-3 prostate. Besides, the growth was 50.1% with SK-MEL-5 melanoma and 37.6% with LOX IMVI melanoma.
Take `COc1ccccc1CNc1nc(N)nc2[nH]c3ccc(O)cc3c12`: the growth in the experiment on HCT-15 colon was 41%; in the experiment on HT29 colon it was 18.9%; in the experiment on SNB-75 CNS, 35.8%; in the experiment with SNB-19 CNS it was 59%; with U251 CNS it was 37.4%; in the experiment on PC-3 prostate it was 65.5%. Moreover, the growth with SK-MEL-5 melanoma was 38.3%; in the experiment with LOX IMVI melanoma it was 43.2%.
Regarding `COc1cccc(-c2nn(-c3ccccc3)cc2-c2ccnc(NCCCNS(=O)(=O)c3ccc(C(F)(F)F)cc3)c2)c1`, the growth with HCT-15 colon is 22.3%; with HT29 colon, -6.28% (active); in the experiment with SNB-75 CNS it was 47.4%; in the experiment with SNB-19 CNS it was 38%; in the experiment on U251 CNS it was 27.1%; in the experiment on PC-3 prostate it was 12.9%. For the same compound, the growth with SK-MEL-5 melanoma is -54.2% (active); in the experiment on LOX IMVI melanoma, 36%.
As to `COC(=O)[C@]12CC[C@@H](C)[C@H](C)[C@@H]1C1=CC[C@@H]3[C@@]4(C)C[C@@H](O)OC[C@](C)(C=O)C4C(=O)C[C@@]3(C)[C@]1(C)CC2` (stereo partly specified), the growth in the experiment on HCT-15 colon is 5.82% (active); with HT29 colon it was -59.3% (active); with SNB-75 CNS, 13.3%; in the experiment on SNB-19 CNS, 27.1%; in the experiment on U251 CNS it was 0.219% (active); in the experiment on PC-3 prostate it was 5.85% (active). Further, the growth in the experiment with SK-MEL-5 melanoma was -91.3% (active); with LOX IMVI melanoma, -34.2% (active).
Regarding `O=S(=O)(NCCNc1cc(-c2cn(-c3ccccc3)nc2-c2cccc(O)c2)ccn1)c1ccccc1`, the growth is 17.9% in the experiment with HCT-15 colon; 24.1% with HT29 colon; 78.4% in the experiment on SNB-75 CNS; 72.4% in the experiment on SNB-19 CNS; 43.3% with U251 CNS; 30.1% in the experiment on PC-3 prostate. Besides, the growth in the experiment with SK-MEL-5 melanoma is 34%; with LOX IMVI melanoma, 54.7%.
As for `CNC(=O)c1cc(Oc2ccc3nc(NC(=O)Nc4ccc(Cl)cc4)sc3c2)ccn1`, the growth was 84.8% in the experiment with HCT-15 colon; 68.8% in the experiment with HT29 colon; 50.6% with SNB-75 CNS; 59.3% with SNB-19 CNS; 37.3% in the experiment on U251 CNS; 66% with PC-3 prostate. Further, the results for the growth in the experiment with SK-MEL-5 melanoma and with LOX IMVI melanoma were 73.3% and 51.6%, respectively.
Take `O=S(=O)(NCCNc1cc(-c2cn(-c3ccccc3)nc2-c2cccc(O)c2)ccn1)c1ccc(Br)cc1`: the growth in the experiment with HCT-15 colon was 5.6% (active); with HT29 colon it was 4.7% (active); in the experiment on SNB-75 CNS, 43.7%; with SNB-19 CNS, 41.3%; with U251 CNS, 22.5%; with PC-3 prostate it was 15.6%. Moreover, the growth was 11.5% in the experiment with SK-MEL-5 melanoma and 20% in the experiment on LOX IMVI melanoma.
